IMPase cell inh = qHTS Assay for Identifying the Cell-Membrane Permeable IMPase Inhibitors; CHO-M1 cells, IP1 accumulation, HTRF TR-FRET ratio; AID 901, 2007; 120,000 tested, under 10 active; inhibition (IP1 accumulation), % at 46.1 µM; active means well fitted curve in the direction sought with a large enough effect in the signal ratio, not every such curve was filed as active; inconclusive means small, poorly fitted or top-dose-only effect, or a change in a side signal; inactive means no such curve, though single readings can be large or run the other way; the % refers to the signal ratio;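 further: cells stimulated with carbachol in lithium chloride buffer; plate controls were DMSO basal wells for no effect and reference inhibitor wells for full effect; higher means more IMPase inhibition seen as more IP1 and lower FRET ratio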
Target sequence (P97697 whole entry, looked up): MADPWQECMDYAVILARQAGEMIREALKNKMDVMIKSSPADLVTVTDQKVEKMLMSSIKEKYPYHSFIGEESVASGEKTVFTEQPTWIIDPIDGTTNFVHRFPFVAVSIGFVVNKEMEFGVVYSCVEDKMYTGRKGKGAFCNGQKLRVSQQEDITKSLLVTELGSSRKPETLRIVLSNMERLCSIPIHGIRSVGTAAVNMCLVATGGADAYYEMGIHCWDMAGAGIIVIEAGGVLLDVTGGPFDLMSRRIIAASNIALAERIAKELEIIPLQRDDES
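Cellular IMPase inhibition is scored as a rise in cytosolic IP1, detected by competitive TR-FRET between d2-labelled IP1 and a europium anti-IP1 antibody. M1-expressing CHO cells were stimulated with carbachol for 30 min at 37C, with lithium (50 mM LiCl) present in the buffer.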
ALOX12 inhib = qHTS Assay for Inhibitors of 12-hLO (12-human lipoxygenase); AID 1452, 2008; Polyunsaturated fatty acid lipoxygenase ALOX12 (Homo sapiens), P18054; Potency, µM (titrated, usually from 57.1 µM), for inactives: at the top dose activity change, negative = inhibition, most hits filed as inhibitors; 150,000 tested, 0.12% active; purified 12-hLO, xylenol orange hydroperoxide absorbance; further: potency means the concentration at half of the fitted maximal effect; nearly all actives have a fitted effect of over 55% in size
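Purified human 12hLO (150 nM), preincubated 15 min with compound, then 40 uM arachidonic acid for 30 min, room temperature, Hepes pH 7.0 with 0.01% Triton X-100. Hydroperoxide detected by ferrous iron/xylenol orange; 573/405 nm absorbance ratio gives reaction progress.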
HPGD block = qHTS Assay for Inhibitors of HPGD (15-Hydroxyprostaglandin Dehydrogenase). 15-hydroxyprostaglandin dehydrogenase [NAD(+)] (Homo sapiens), P15428. purified HPGD, NADH fluorescence kinetic, PGE2 substrate. Potency, µM, for inactives: at the top dose activity change, negative = inhibition, actives largely listed as inhibitors. 150,000 tested, 4.3% active. AID 894, 2007; active means well fitted inhibition curve with a large enough effect, not every such curve was filed as active; inconclusive means small, poorly fitted or top-dose-only effect, or another doubt; inactive means no such curve, though single readings can be large or run the other way; further: potency means the concentration at half of the fitted maximal effect
Target sequence (P15428 whole entry, looked up): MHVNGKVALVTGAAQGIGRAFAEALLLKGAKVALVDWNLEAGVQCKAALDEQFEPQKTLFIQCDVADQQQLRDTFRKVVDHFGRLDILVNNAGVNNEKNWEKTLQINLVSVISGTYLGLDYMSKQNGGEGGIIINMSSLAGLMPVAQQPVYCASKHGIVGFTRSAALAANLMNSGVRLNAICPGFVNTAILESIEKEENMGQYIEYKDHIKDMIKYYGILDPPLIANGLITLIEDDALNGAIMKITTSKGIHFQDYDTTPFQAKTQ
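20 nM HPGD preincubated 15 min at room temperature with compound in 50 mM Tris-HCl pH 8, 0.01% Tween 20. Started with 1 mM NAD+ and 30 uM prostaglandin E2; NADH fluorescence (360/450 nm) read 5 times over 30-s intervals, last minus first.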
ALDH1A1 block = qHTS Assay for Inhibitors of Aldehyde Dehydrogenase 1 (ALDH1A1). Aldehyde dehydrogenase 1A1 (Homo sapiens), P00352. Purified ALDH1A1, NADH fluorescence, propionaldehyde substrate. Potency, µM (highest dose often 75.3 µM), inactives show at the highest dose activity, negative = inhibition, most hits filed as inhibitors. 220,000 tested, 7.3% active. AID 1030, 2008; active means well fitted inhibition curve with a large enough effect, not every such curve was filed as active; inconclusive means small, poorly fitted or top-dose-only effect, or another doubt; inactive means no such curve, though single readings can be large or run the other way;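 further: potency means the concentration at half of the fitted maximal effect; plate controls were no enzyme wells and a reference inhibitor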
PNC assembly inh = High Content Assay for Compounds that inhibit the Assembly of the Perinucleolar Compartment; PC3M PTB-GFP, PNC prevalence imaging, 16 h; stronger effect = lower value; activity change (PNC), negative = inhibition, % at 10 µM; 140,000 tested, 3.1% active;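 active means readout at or below -70, meaning at least 70% loss of cells showing the perinucleolar compartment, a nuclear body marking cancer cells; inconclusive means readout between -30 and a set limit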;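 further: plate controls were DMSO wells for no effect and camptothecin positive control wells for full effect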
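PC3M cells stably expressing PTB-GFP, 750–1000 cells/well, treated 16 h at 37 °C with compound (23 nl of library stock), in duplicate. After paraformaldehyde fixation and Hoechst stain, imaged at 20x; PNC prevalence scored by image analysis.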
IMPase Li inh = qHTS Assay for Identifying the Cell-Membrane Permeable IMPase Inhibitors: Potentiation with Lithium; CHO-M1 cells, IP1 TR-FRET (IP-One), carbachol + lithium; 210,000 tested, 0.35% active; Potency, µM (series often up to 59.4 µM), inactives show at the top dose activity, negative = IMPase inhibition, hits mostly inhibitors;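 further: IP1 builds up when IMPase is blocked and the TR-FRET signal falls; potency means the concentration at half of the fitted maximal effect; plate controls were basal vehicle for no effect and high inhibitor control for full effect; nearly all actives have a fitted effect of over 50% in size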
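Test compounds were applied to CHO-M1 cells previously cultured for 16–30 h at 2000 per well. A small lithium amount accompanied them; after 30 min at 37C, IP1 was quantified by TR-FRET.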
An asterisk follows results filed as active; ? = inconclusive; · = no result shown; [ ] = dose if it differs, or a comment. Shown are actives, neighbours in structure and some others; about 11% of the full set was active somewhere. Unless noted, the call rests on the fitted dose curve; in most records, active means well fitted curve in the direction sought with a large enough effect; inconclusive means small, poorly fitted or top-dose-only effect, or another doubt; inactive means no such curve, though single readings can be large; an effect the other way counts as inactive or inconclusive. Unless noted, on the % scale 0 is the no-effect control and ±100 the full control effect.

SMILES	IMPase cell inh	ALOX12 inhib	HPGD block	ALDH1A1 block	PNC assembly inh	IMPase Li inh
O=C(c1ccc(Cl)s1)N1CCCC1	9	3%	7.9µM*	?	-19	37%[38.3 µM]
C=CCn1c(CNC(=O)c2ccco2)nnc1SCC(=O)N1c2ccccc2Sc2ccccc21	9	4%	-10%	0.56µM*	-20	55%[38.3 µM]
CC(=O)n1c2ccccc2c2ccccc21	-9	0%	-16%	16%	59	-6%[38.3 µM]
Cc1cc(C)c(C#N)c(SCc2ccccc2)n1	-2	-1%	-15%	?	25	2%
Cc1ccc(C)c(C(=O)CSc2nc(-c3ccccc3)nc3c2CCCC3)c1	0	·	·	·	·	·
Cc1nn(-c2cc(N3CCNCC3)ccc2[N+](=O)[O-])c(=O)c2ccccc12	6	-2%	-8%	?	-97*	5%[38.3 µM]
CCN(CC)CC(=O)Nc1ccccc1SCC(=O)Nc1ccsc1C(=O)OC	·	·	·	-9%	·	18%
O=c1cc(-c2ccc3c(c2)OCCO3)oc2ccc(Cl)cc12	?	0%	?	?	22	10µM*
O=C(COC(=O)C1CC2C=CC1C2)Nc1cccc(S(=O)(=O)N2CCCCC2)c1 (centres undefined)	-2	4%	-6%	?	26	3%
COc1ccc(Cl)cc1NC(=O)CSc1nnc(Cc2cccn2C)n1-c1ccc(F)cc1	-3	-2%	-3%	-2%	-85*	1%
Clc1ccc(-c2nnc(NCc3ccccc3)c3ccccc23)cc1	4	-3%	5.6µM*	22µM*	-25	5%
O=C(O)CCc1ccc(-c2ccccc2)n1-c1cccc(Br)c1	5	·	·	·	·	·
COc1ccc(OC)c(N(CC(=O)Nc2cccnc2)S(=O)(=O)c2ccc(OC)c(OC)c2)c1	-6	0%	16µM*	9%	-109*	23%[38.3 µM]
O=C(C1CC(c2ccccc2O)=NO1)N1CCc2ccccc2C1 (centres undefined)	5	0%	16µM*	-3%	21	-12%[38.3 µM]
CN1C(=O)CC[C@@H]1c1cccnc1	-2[20.6 µM]	4%[25.6 µM]	-6%	-5%[20.9 µM]	·	2%
COC(=O)c1ccccc1NC(=O)/C=C/C(=O)O	·	-1%	-9%	1%	-84*	-10%
Cc1cccc(Nc2nc(-c3ccccc3)c3cc(C)ccc3n2)c1	-5	·	·	·	·	·
Cc1ccc(C(=O)c2coc3c2C(=O)C(=O)c2ccccc2-3)cc1	7	-26%	?	20µM*	21	16%[38.3 µM]
CC(C)c1ccc(O)c(NC(=O)c2cccnc2)c1	-1	-2%	-9%	2%	-14	-11%[38.3 µM]
CCCN=C(N)NCCC[C@H](N)C(=O)O	-1	-1%	-7%	-4%	·	4%
CCOc1ccc(NS(=O)(=O)c2ccc(NC(C)=O)c(OC)c2)cc1	5	7%	-1%	5µM*	30	-2%[38.3 µM]
COc1ccc(N2C(=S)NC3N2C(=S)NC3(C)c2ccccc2)cc1 (centres undefined)	·	·	·	25µM*	·	-3%
COc1ccc(NS(=O)(=O)c2ccc(-n3nnc4ccccc43)c([N+](=O)[O-])c2)cc1	-1	-11%	-24%	?	23	-12%[38.3 µM]
COC(=O)[C@@]1(Cc2ccc(OC)cc2)[C@H]2c3cc(C(=O)N(C)C)n(CCc4ccccn4)c3C[C@H]2CN1C(=O)c1ccccc1	·	-26%	-7%	-2%	·	0%
COc1ccc(OCCC(=O)OCC(=O)NCCC2=CCCCC2)cc1	·	·	·	13µM*	·	-12%
SMILES	IMPase cell inh	ALOX12 inhib	HPGD block	ALDH1A1 block	PNC assembly inh	IMPase Li inh
O=C1CC(c2ccco2)CC(O)=C1C=NCCN1CCN(C2CC(=O)N(c3ccccc3)C2=O)CC1 (centres undefined)	-21	3%	-11%	?	-100*	2%
CC(=O)Nc1cc(OC(=O)c2ccco2)cc(OC(=O)c2ccco2)c1	-4	-3%	-9%	13%	8	-9%[38.3 µM]
O=C(CCSCCC(=O)NCc1ccco1)NCc1ccco1	2	1%	16µM*	18µM*	27	-5%
O=C(NC(=S)Nc1cc([N+](=O)[O-])ccc1O)c1cccnc1	·	·	·	10µM*	·	0%
Cn1cc(C(=O)NC2C3CC4CC(C3)CC2C4)cn1 (centres undefined)	·	3%	-27%	1%	-17	-4%
COc1cccc(-c2ccc(=O)n(CC(=O)Nc3cc4c(cc3NC(C)=O)OCCO4)n2)c1	3	3%	-1%	2%	-9	-3%[38.3 µM]
COc1ccc(N2C(=O)CC(C3CCCO3)C2=O)cc1 (centres undefined)	·	·	·	11%	·	4%
Cc1cc(C(F)F)n2ncc(C(=O)NC3CCCCCC3)c2n1	3	-1%	22µM*	13µM*	19	10%[38.3 µM]
COc1ccc(C(=O)N2CCN(C(=O)c3cc(OC)c(OC)c(OC)c3)CC2)cc1	7	5%	-16%	14µM*	18	19%[38.3 µM]
COc1ccc(C(=O)OCC(=O)NCc2ccc3c(c2)OCO3)cc1[N+](=O)[O-]	2	-1%	-2%	5µM*	-107*	6%
CCc1ccc(NS(=O)(=O)c2ccc3[nH]cc(C(=O)NCC4CCCO4)c(=O)c3c2)cc1 (centres undefined)	4	-1%	?	?	?	-19%[38.3 µM]
COc1ccc(C(=O)c2ccc(N3CCN(C4CC(=O)NC4=O)CC3)cc2)cc1F (centres undefined)	1	-3%	?	8.9µM*	19	-13%[38.3 µM]
CCOC(=O)C1(c2csc(N)n2)COC(=O)C1 (centres undefined)	13	-3%	2%	-23%	-14	-4%[38.3 µM]
Cc1c(C(=O)N2CCN(c3ccccc3)CC2)sc2ncnc(N3CCC(C)CC3)c12	-3	8%	-14%	?	-29	1%
CCCN(CCC)CC(O)Cn1cc(/C=C/C(=O)c2cccs2)c2ccccc21 (centres undefined)	9	-3%	-2%	-10%	-24	2%

Bioassay records (PubChem)
